This is an account of results in PubChem BioAssay AID371 (SRMLSC, 2006).

Hit rate of the full screen: of about 3,300 compounds, about 280 (8.5%) were called active. The full list was thinned out, with actives kept by preference. A number with no mark means an inactive call.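 The calls were made as follows: active = mean growth inhibition over the two runs of 50% or more; inactive = mean growth inhibition under 50%.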

A short description of the experiment: A549 NSCLC cell proliferation inhibitors – ATP luminescence, human non-small cell lung line, primary screen (AID 371).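 Also: compound exposure lasted 72 h before the ATP read; 0% = untreated cell signal and 100% = no luminescence left.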 Conditions: at 10 µM, stronger effect = higher value.
As to `Cc1ccc(N2C(=O)C3ON(c4ccccc4)C(c4ccncc4)C3C2=O)cc1` (centres undefined), the growth inhibition is 7.22%.
With `COc1cccc(-c2nc(N3CCCCC3C)c3ccccc3n2)c1O` (centres undefined), the growth inhibition was 61.7% (active).
With `CN(C)CCCN1c2ccccc2CCc2ccccc21`, the growth inhibition is 16.1%.
Next, `NC(=O)C1CCN(CCC(=O)Nc2ccc(Br)cc2)CC1`: 7.48%; `CCCCc1nc2n[nH]c(N)c2c2c1CCCC2`: 12.1%.
Take `Cc1ccc(S(=O)(=O)N2CCN(c3nc(C)c4c(c3C#N)CC(C)(C)OC4)CC2)cc1`: the growth inhibition is 30.2%.
The figure for `CNCCCC1c2ccccc2C=Cc2ccccc21` is 60% (active); for `CCCc1cc(NCCN2CCOCC2)n2c(nc3ccccc32)c1C#N` it is 6.32%.
The figure for `O=C(CCCN1C(=O)c2ccccc2C1=O)N1CCC(c2ccccc2)C1` (centres undefined) is -0.61%; for `CCCSc1nnc2n(Cc3ccccc3)c(=O)c3c4c(sc3n12)CCC4` it is 13.6%; for `O=C1c2ccccc2-c2onc3ccc(NCc4ccco4)c1c23` it is 50.2% (active).
The figure for `CC1CCN(c2[nH]c(=S)c(C#N)c3c2CCCC3)CC1` is 56% (active); for `Cc1nccn1-c1cc(C(C)C)c(C#N)c2nc3ccccc3n12` it is 2.71%; for `Clc1ccc(-n2ncc3c(NCc4ccccn4)ncnc32)cc1` it is 12.7%.
For `COCc1n[nH]c(=S)n1-c1cccc2ccccc12`, the growth inhibition is 4.29%.
Next, `c1coc(CNc2ncnc3ccccc23)c1`: 23.6%; `CC(C)C(=O)N1CCN(c2nc(-c3ccccc3)c3c(c2C#N)CC(C)(C)OC3)CC1`: 34.1%.
Next, `c1ccc(-c2nnc3sc(Cc4cccs4)nn23)cc1`: 21.9%.
Next, `c1ccc(-c2nc(NCC3CCCO3)c3ccccc3n2)nc1` (centres undefined): 60.2% (active); `CCOC(=O)C1=C(C)OC(N)=C(C#N)C1c1cc2ccccc2nc1N1CCCCC1` (centres undefined): 22.5%; `O=C(NCc1cccnc1)c1ccc(=O)oc1`: -2.22%.
Consider `CC1(C)Cc2c(sc3nc(SCC(=O)NCc4ccco4)n(-c4ccccc4)c(=O)c23)CS1`, for which the growth inhibition is 22.8%.
`O=C(O)CCCCCN1C(=O)CCC1=O`: the growth inhibition is -0.47%.
The figure for `COc1ccc([C@@H]2Sc3ccccc3N(CCN(C)C)C(=O)[C@@H]2OC(C)=O)cc1` is 15.1%; for `O/N=C/c1ccc(OCC(O)COc2ccc(/C=N/O)cc2)cc1` it is -5.19%.
`Cc1ccc2[nH]c3c(N4CCN(Cc5ccc6c(c5)OCO6)CC4)ncnc3c2c1`: the growth inhibition is 83.9% (active).
As for `Cn1ncc2c(Nc3ccccc3Br)ncnc21`, the growth inhibition is 4.98%.
For the compound `COC(=O)Nc1nc2ccc(Sc3ccccc3)cc2[nH]1`, the growth inhibition was 81.7% (active).
Regarding `COc1cccc2c1C(=O)c1c(O)c3c(c(O)c1C2=O)C[C@@](O)(C(=O)CO)C[C@@H]3O[C@H]1C[C@H](N)[C@H](O)[C@H](C)O1`, the growth inhibition is 82.1% (active).
Next, `C=C(C)CSC1=C(C#N)C(c2ccsc2)CC(=O)N1` (centres undefined): 11.7%; `COc1cccc(-c2nc(NC(C)(C)C)c3ccccc3n2)c1O`: 20.9%.
Next, `Clc1ccc2[nH]c3c(NCCN4CCOCC4)ncnc3c2c1`: 34.3%; `CCCCCNc1nc(N2CCCC2)c2c(c1C#N)CCN(C)C2`: 95.5% (active).
On to `Cn1c(=O)cc(NCc2ccccc2)[nH]c1=O`, for which the growth inhibition was 8.28%.
